Measurements: PubChem BioAssay
Results with a measured potency or affinity are listed apart. Inconclusive results are not listed. Activity calls are given as the source filed them. Unless noted, the rule behind the calls is not given here.

How the values were obtained:
[1] = RMG-1 ovarian cancer cell viability loss – cherry-pick, dose response (AID 687029;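 active = signal drop whose fitted half-maximal concentration is at most twice the top valid dose, in every test run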;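 note: cells exposed to compound for 96 hours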); conditions: RMG-1 viability, CellTiterGlo ATP luminescence, 96 h; series mostly up to 35 µM
[2] = IOSE-T80 viability loss, PAX8-independent line – cell-based, cherry-pick, selectivity assay for PAX8 inhibitor project, dose response (AID 687032;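 active = fitted half-maximal concentration for viability loss no higher than twice the top valid dose, in every repeat run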;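 note: cells exposed to compound for 96 h before reading; 0% = neutral control wells and -100% = 2 µM mitoxantrone kill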); conditions: CellTiterGlo ATP luminescence, 96 h; series mostly up to 35 µM
[3] = CMV-driven luciferase expression suppression in HEK293 – cell-based, luminescence, dry powder, counter-screen for Pax8 inhibitor project, dose response (AID 743020;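 active = signal-lowering compounds whose fitted half-maximal concentration is at or below twice the top tested dose in every run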;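 note: HEK293 cells stably expressing the CMV luciferase reporter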); conditions: HEK293 CMV-luciferase reporter, SteadyGlo luminescence, 24 h; series mostly up to 35 µM
[4] = IGROV1 cell killing – plate reader, dry powder samples, PAX8 inhibitor project, dose response (AID 743043); conditions: IGROV1 ovarian cancer cell cytotoxicity; series mostly up to 35 µM;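 note: more negative means fewer viable cells or more cytotoxicity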
[5] = A2780 cell killing – plate reader, dry powder samples, cytotoxicity control, dose response (AID 743046); conditions: A2780 ovarian cancer cytotoxicity; series mostly up to 35 µM;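 note: 0% = neutral control wells and -100% = cytotoxic reference compound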
[6] = toxicity toward immortalized ovarian surface epithelium – cell-based, plate reader, dry powder samples, cytotoxicity control for PAX8 inhibitor project, dose response (AID 743045); conditions: IOSE-T80 ovarian epithelial cells; series mostly up to 35 µM;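 note: 0% = neutral control median and -100% = positive control median; more negative values mean more cell killing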
[7] = OVCAR8 cell viability loss – plate reader, dry powder samples, PAX8 project, dose response (AID 743197); conditions: series mostly up to 35 µM
[8] = OVCAR-3 cell viability loss – plate reader, dry powder samples, PAX8 inhibitor project, dose response (AID 743044); conditions: NIH:OVCAR-3 ovarian cancer cell viability; max activity: at 35 µM, stronger effect = lower value unless noted; series mostly up to 50 µM
[9] = general cell-killing toxicity readout – plate reader, dry powder samples, cytotoxicity control for PAX8 inhibitor project, dose response (AID 743021); conditions: cell line, non-specific cytotoxicity counter-screen; series mostly up to 35 µM

Cc1ccc(S(=O)(=O)Nc2ccc3c(c2)C(=O)N([C@H](C)CO)C[C@H](C)[C@H](CN(C)Cc2ccc(C(F)(F)F)cc2)OCCCC[C@H](C)O3)cc1
inactive: outcome [1] | outcome [2] | outcome [3] | outcome [4] | outcome [5]

C[C@@H]1CN([C@@H](C)CO)C(=O)Cc2cc(NS(=O)(=O)c3ccccc3)ccc2O[C@H]1CN(C)Cc1ccc(C(F)(F)F)cc1
inactive: outcome [1] | outcome [2] | outcome [3] | outcome [6] | outcome [5]

COc1ccc(NC(=O)N2CC(=O)N3[C@H](C2)[C@H](c2ccc(/C=C/c4ccccc4)cc2)[C@@H]3CO)cc1
inactive: outcome [1] | outcome [2] | outcome [3] | outcome [6] | outcome [7]

O=C1CN(S(=O)(=O)Cc2ccccc2)C[C@@H]2[C@@H](c3ccc(C#Cc4ccc(F)cc4)cc3)[C@@H](CO)N12
inactive: outcome [1] | outcome [2] | outcome [3] | max activity [8] -59.7% [at 16 µM, stronger effect = lower value] | outcome [6] | outcome [5]

COc1ccc(-c2ccc3c(c2)[C@H]2[C@H](CCN2S(=O)(=O)c2ccc(F)cc2)[C@H](CO)N3C)cc1
inactive: outcome [1] | outcome [2] | outcome [3] | outcome [6] | outcome [5]

CCc1cnc(N2[C@@H](C#N)[C@@H](c3ccc(C#CC(C)C)cc3)[C@@H]2CO)s1
inactive: outcome [1] | outcome [2] | outcome [3] | max activity [8] 27.5% [at 1 µM, stronger effect = lower value] | outcome [6] | outcome [7]

O=C(Nc1cccc(F)c1)N1C[C@@H]2N[C@H](C1)C2c1ccc(-c2ccc(F)cc2)cc1 (some centres not stated)
inactive: outcome [1] | outcome [2] | outcome [3] | outcome [5] | outcome [7]

C[C@H](CO)N1C[C@H](C)[C@@H](CN(C)S(=O)(=O)c2ccc(Cl)cc2)OCCCC[C@H](C)Oc2ccc(NS(=O)(=O)c3ccccc3)cc2C1=O
inactive: outcome [1] | outcome [2] | outcome [3] | outcome [4] | outcome [5] | outcome [7]

O=C(c1ccc(F)cc1)N1CC(=O)N2[C@@H](CO)[C@@H](c3ccc(C#Cc4ccc(F)cc4)cc3)[C@@H]2C1
inactive: outcome [1] | outcome [2] | outcome [3] | outcome [6] | outcome [5]

C[C@H](CO)N1C[C@H](C)[C@@H](CN(C)S(=O)(=O)c2ccc(Cl)cc2)OCCCC[C@H](C)Oc2ccc(NS(=O)(=O)c3cccs3)cc2C1=O
inactive: outcome [1] | outcome [2] | outcome [3] | outcome [4] | outcome [5]

C[C@@H]1CCCCO[C@H](CN(C)CC2CCCCC2)[C@H](C)CN([C@H](C)CO)C(=O)c2cc(NS(=O)(=O)c3ccccc3)ccc2O1
inactive: outcome [1] | outcome [2] | outcome [3] | outcome [6] | outcome [5]

Fc1cccc(CN2C[C@@H]3N[C@H](C2)[C@@H]3c2ccc(-c3cccc(F)c3)cc2)c1
inactive: outcome [1] | outcome [2] | outcome [3] | outcome [4] | outcome [5]

CCCNC(=O)N(C)C[C@H]1N[C@@H](CO)[C@@H]1c1ccc(C2=CCCCC2)cc1
inactive: outcome [1] | outcome [2] | outcome [3] | outcome [5]

COc1ccc(-c2ccc(C3[C@@H]4CN(Cc5cc(OC)cc(OC)c5)C[C@H]3N4)cc2)cc1 (some centres not stated)
inactive: outcome [1] | outcome [2] | outcome [3] | max activity [8] -15.8% [at 16 µM, stronger effect = lower value] | activity change, negative = cytotoxicity [6] 6.64% [at 8 µM] | outcome [5]

COc1ccc(NC(=O)N2C[C@@H]3N[C@H](C2)[C@@H]3c2ccc(-c3ccc(OC)cc3)cc2)cc1
inactive: outcome [1] | outcome [2] | outcome [3] | outcome [5]

Cc1ccccc1-c1ccc(C2[C@@H]3CN(C(=O)Nc4cccc(F)c4)C[C@H]2N3)cc1 (some centres not stated)
inactive: outcome [1] | outcome [2] | outcome [3] | outcome [6] | outcome [5] | outcome [7]

O=C(Nc1cccc(F)c1)N1CCCCN2[C@H](CO)[C@@H](c3ccc(-c4ccccc4F)cc3)[C@H]2C1
inactive: outcome [1] | outcome [2] | outcome [3] | outcome [6] | outcome [5] | outcome [7]

C[C@@H]1CN([C@H](C)CO)C(=O)c2cc(NC(=O)CCCCCC(=O)Nc3ccccc3N)ccc2O[C@@H]1CN(C)Cc1ccc(C(F)(F)F)cc1
inactive: outcome [1] | outcome [2] | outcome [3] | outcome [6] | outcome [5] | outcome [7]

C[C@@H]1CN([C@H](C)CO)C(=O)c2cc(NC(=O)Nc3ccc(C(F)(F)F)cc3)ccc2O[C@@H](C)CCCCO[C@H]1CN(C)Cc1ccc2c(c1)OCO2
inactive: outcome [1] | outcome [2] | outcome [3] | max activity [8] -34.3% | outcome [6] | outcome [5]

C[C@@H]1CN([C@H](C)CO)C(=O)c2cc(NC(=O)Nc3ccc(C(F)(F)F)cc3)ccc2O[C@@H](C)CCCCO[C@@H]1CN(C)Cc1ccccc1
inactive: outcome [1] | outcome [2] | outcome [3] | outcome [6]

C[C@@H]1CCCCO[C@H](CN(C)Cc2ccc(Cl)c(Cl)c2)[C@@H](C)CN([C@@H](C)CO)C(=O)c2cc(NC(=O)c3ccccc3)ccc2O1
inactive: outcome [1] | outcome [2] | outcome [3] | outcome [6] | outcome [5]

C[C@H](CO)N1C[C@H](C)[C@@H](CN(C)Cc2ccc(-c3ccccc3)cc2)Oc2ccc(NS(=O)(=O)c3ccccc3)cc2CC1=O
inactive: outcome [1] | outcome [2] | outcome [3] | max activity [8] 6.95% | outcome [6] | outcome [7]

COc1ccc(NC(=O)N2CC(=O)N3[C@@H](CO)[C@@H](c4ccc(/C=C/c5ccccc5)cc4)[C@@H]3C2)cc1
inactive: outcome [1] | outcome [2] | outcome [3] | max activity [8] 30.3% [at 16 µM, stronger effect = lower value] | outcome [6] | outcome [5]

N#C[C@H]1[C@@H](c2ccc(C#Cc3ccc(F)cc3)cc2)[C@H](CO)N1C(=O)C1CCCC1
inactive: outcome [1] | outcome [2] | outcome [3] | outcome [6]

Cc1ccc(-c2ccc(C3[C@@H]4CN(C(=O)Nc5ccc(C(F)(F)F)cc5)C[C@H]3N4)cc2)cc1 (some centres not stated)
inactive: outcome [1] | outcome [2] | outcome [3] | outcome [4] | outcome [5]

C[C@@H]1CN([C@@H](C)CO)C(=O)Cc2cc(NS(=O)(=O)c3ccc(Cl)cc3)ccc2O[C@@H]1CN(C)CC1CCCCC1
inactive: outcome [1] | outcome [2] | outcome [3] | outcome [6] | outcome [5] | outcome [7]

O=C(C1CCC1)N1CC(=O)N2[C@H](CO)[C@H](c3ccc(C#CCc4ccccc4)cc3)[C@H]2C1
inactive: outcome [1] | outcome [2] | outcome [3] | outcome [6]

COc1ccccc1-c1ccc([C@@H]2[C@@H]3CN(S(=O)(=O)c4ccc(-c5ccccc5)cc4)C[C@H]2N3)cc1
inactive: outcome [1] | outcome [2] | outcome [3] | outcome [6] | outcome [5]

CCS(=O)(=O)N1Cc2ccccc2CC1C(=O)Nc1nnc(SCc2c(Cl)cccc2Cl)s1 (configuration not stated)
inactive: outcome [1] | outcome [2] | outcome [9]

CC(C)(C)C(=O)Nc1ccc(NC(=O)c2ccco2)nc1
inactive: outcome [1] | outcome [2] | outcome [9]

COc1c(C=O)c2c(c(OC)c1OC)-c1ccc(OC)c(=O)cc1C(NC(C)=O)CC2 (configuration not stated)
inactive: outcome [1] | outcome [2] | outcome [9]

Cc1cccc(C)c1NS(=O)(=O)c1ccc(-c2cnc(C3CC3)o2)cc1
inactive: outcome [1] | outcome [2] | outcome [9]

COc1cc(/C=C2\COC/C(=C\c3cc(OC)c(OC)c(OC)c3)C2=O)cc(OC)c1OC
inactive: outcome [1] | outcome [2] | outcome [9]

COc1cccc2c1C(=O)c1c(O)c3c(c(O)c1C2=O)CC(O)(C(C)=O)CC3OC1CC(N(C)C)C(O)C(C)O1 (configuration not stated)
inactive: outcome [1] | outcome [2] | outcome [9]

CN(C)CCNc1ccc(CO)c2sc3ccc(O)cc3c(=O)c12
inactive: outcome [1] | outcome [2] | outcome [9]

COc1ccccc1NS(=O)(=O)c1cccc(C(=O)N/N=C/c2ccc([N+](=O)[O-])o2)c1
inactive: outcome [1] | outcome [2] | outcome [9]

Cc1cccc(C2(c3cccc(C)c3)CC2C(=O)Nc2ccc([N+](=O)[O-])cc2O)c1 (configuration not stated)
inactive: outcome [1] | outcome [2] | outcome [9]

O=C(O)CCCN1C(=O)/C(=C\C(Cl)=C\c2ccccc2)SC1=S
inactive: outcome [1] | outcome [2] | outcome [9]

CC(=O)Nc1cc(-c2cccc(C(=O)NCCN(C)C)c2)cn2c(-c3cccc(C(F)(F)F)c3)cnc12
inactive: outcome [1] | outcome [2] | outcome [9]

Oc1ccc2ccccc2c1N=Nc1nccs1
inactive: outcome [1] | outcome [2] | outcome [9]
